This is an account of results in PubChem BioAssay AID2147 (National Center for Advancing Translational Sciences (NCATS), 2009).

Values joined by “and” are separate entries in the source; they are usually repeats but may differ in a detail not shown here. Equal values may be shown once. The whole screen tested about 230,000 compounds, of which about 3,600 (1.6%) were called active. A call without a number means that no potency is given here. Another 15% or so got no clear call; they are omitted. The call rests on the fitted dose curve; in most records, active means well fitted inhibition curve with a large enough effect (not every such curve was filed as active); inconclusive means small, poorly fitted or top-dose-only effect, or another doubt; inactive means no such curve, though single readings can be large or run the other way. This excerpt belongs to a sample that is enriched for actives.
Further: nearly all actives have a fitted effect of over 50% in size.
Potency means the concentration at half of the fitted maximal effect.

Lysine-specific demethylase 4E (Homo sapiens), sequence (B2RXH2 1-337 limits assumed): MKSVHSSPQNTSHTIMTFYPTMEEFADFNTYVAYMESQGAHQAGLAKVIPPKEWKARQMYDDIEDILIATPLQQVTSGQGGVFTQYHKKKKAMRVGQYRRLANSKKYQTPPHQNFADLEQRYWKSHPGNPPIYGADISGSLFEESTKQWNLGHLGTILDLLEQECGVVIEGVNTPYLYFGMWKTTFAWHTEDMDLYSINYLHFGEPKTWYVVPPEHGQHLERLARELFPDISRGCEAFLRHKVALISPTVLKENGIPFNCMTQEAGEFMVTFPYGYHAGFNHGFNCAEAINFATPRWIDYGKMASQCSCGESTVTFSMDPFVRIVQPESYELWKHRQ

This assay addresses Lysine-specific demethylase 4E (Homo sapiens) (UniProt B2RXH2). Description: qHTS Assay for Inhibitors of Human Jumonji Domain Containing 2E (JMJD2E). As to conditions: JMJD2E catalytic domain, FDH-coupled NADH fluorescence (FDH is formaldehyde dehydrogenase); series mostly up to 57.1 µM.
In the case of `Cc1cccc(C)c1NC(=S)N(Cc1cccnc1)Cc1ccccc1Cl`, the Potency result was “inactive”.
Same read-out and setting: under `O=C(Nc1ccc(Cl)cc1)Nc1ccc(C(=O)N2CCOCC2)cc1` stands “inactive”; under `CSc1c(SCc2ccccc2)cnn(Cc2ccccc2)c1=O`, 12.6 µM (active).
Regarding `NC(=O)c1ccc(N2CCOCC2)nc1`, the Potency entry is “inactive”.
Same read-out and setting: for `CCC1=C(C(=O)OC)C(c2cc(OC)ccc2OC)C(C#N)=C(N)O1` (stereo not drawn) the value was “inactive”; for `CCOC(=O)c1c(C)[nH]c(=S)c(C#N)c1-c1ccccc1`, “inactive”.
Same read-out and setting: under `COC(=O)c1c(C)oc(C)c1S(=O)(=O)NCc1ccc(Cl)cc1` stands “inactive”.
Still for that read-out and setting: under `Cc1ccc(N2C(=O)CC(Sc3ncn[nH]3)C2=O)cc1` (stereo not drawn) stands 2.51 µM (active); under `Oc1ccc(N=Cc2sc3ccccc3c2Cl)cc1`, 12.6 µM (active); under `CCCC(=O)N1c2ccc(-c3csc(N)n3)cc2CC1C` (stereo not drawn), “inactive”.
Take `COc1ccc(/C(O)=C2/C(=O)C(=O)N(CCCN(C)C)C2c2ccccc2)cc1OC` (stereo not drawn): the Potency result is “inactive”.
`CC1OC(OCC2OC(Oc3c(-c4ccc(O)c(O)c4)oc4cc(O)cc(O)c4c3=O)C(O)C(O)C2O)[C@@H](O)C(O)C1O` (stereo partly drawn): the Potency is 7.08 µM (active).
On the same count and under the same terms, for `COc1ccc(CNC(=O)CCC(=O)Nc2nnc(C(C)C)s2)cc1` the value was “inactive”; for `O=c1c(-c2ccccc2)cnc2n1CCS2`, “inactive”.
With `O=c1c2ccccc2nc(N/N=C/c2ccccc2)n1O`, the Potency result was “inactive”.
On the same count and under the same terms, for `Nc1cccc(S(=O)(=O)Nc2ccc(SC(F)F)cc2)c1` the value was “inactive”; for `Cn1nc(C(F)(F)F)cc1C(=O)O`, “inactive”.
For `CN(C(=O)CCn1c(=S)oc2ccccc21)C1CCCCC1`, the Potency entry was “inactive”.
Still for that read-out and setting: under `Cn1c(CO)cnc1SCc1ccccc1` stands “inactive”; under `O=C(/C=C/Sc1ncn[nH]1)c1ccc(Cl)cc1`, 7.08 µM (active); under `COc1cccc([C@@H]2Oc3ccc(Br)cc3C(=O)[C@H]2OC(=O)NCc2ccc3c(c2)OCO3)c1`, “inactive”.
On the same count and under the same terms, for `O=C(Cn1nnc(N2CCCCC2)n1)c1ccc(Cl)c(Cl)c1` the value was “inactive”; for `O=C(CCCl)Nc1ccc(S(=O)(=O)NCc2ccco2)cc1`, “inactive”.
Still for that read-out and setting: for `Cc1cc(C)n(CC(C)NCc2c(C(=O)N3CCOCC3)nc3c(C)cccn23)n1` (stereo not drawn) the value was “inactive”; for `CC(C)(C)NC(=O)NCc1ccco1`, “inactive”.
For the molecule `Cc1ccnc(-n2sc3ccccc3c2=O)n1`, the Potency was 12.6 µM (active).
Still for that read-out and setting: under `O=S(=O)(NCCc1csc(-c2ccccc2)n1)c1cccnc1` stands “inactive”; under `COc1ccc(OC)c(NC(=O)CN(Cc2ccc(Cl)cc2)S(C)(=O)=O)c1`, “inactive”.
Still for that read-out and setting: under `CCCCCc1nnc(NC(=O)c2ccc(=O)n(C)n2)s1` stands “inactive”; under `OCCC1CN(Cc2cnc(-c3ccccc3)s2)CCN1CCc1ccccc1` (stereo not drawn), “inactive”; under `COC(=O)C1=C(C)OC(N)=C(C#N)C1c1cc(OC)ccc1OC` (stereo not drawn), “inactive”.
On the same count and under the same terms, under `CN(C)C(=S)Nc1ccc(Br)cc1Cl` stands “inactive”; under `Oc1ccc2ccccc2c1N=Nc1nccs1`, 28.2 µM (active).
Turning to `Cc1nc(C(=O)N2CCCC(C(=O)c3ccc(Cl)cc3)C2)cs1` (stereo not drawn), the Potency entry was “inactive”.
Take `COCCN1C=C2C(=O)C(C)(OC(=O)C3CCCC3)C(=O)C=C2C=C1c1ccsc1` (stereo not drawn): the Potency is 3.55 µM (active).
The same measure, in the same setting: under `O=C(CSc1nnnn1-c1ccc(O)cc1)c1ccc(F)cc1` stands “inactive”; under `CC(=O)Nc1ccc(/C=N/Nc2ccc(C(=O)c3c(C)cc4ccccn34)cc2[N+](=O)[O-])cc1`, “inactive”.
The same measure, in the same setting: for `O=C(O)CC/C(=N\NC(=O)c1ccc(F)cc1)c1ccc(Br)cc1` the value was “inactive”; for `O=C(CSc1nnnn1-c1ccc(O)cc1)N1N=C(c2ccc3ccccc3c2)CC1c1ccccc1` (stereo not drawn), 1.41 µM (active).
On the same count and under the same terms, under `CC(C)NC[C@H](O)c1ccc2ccccc2c1` stands “inactive”; under `Cc1ccc(NC(=O)c2ccn(C(=O)Nc3ccccc3)n2)c(C)c1`, “inactive”.
For the molecule `O/N=C1\CC2(Cc3nonc31)OCCO2`, the Potency result was “inactive”.
`Cc1nc(N)sc1N=Nc1c(C)n(C)n(-c2ccccc2)c1=O`: the Potency result was “inactive”.
Regarding `COC(=O)c1cc(C(=O)CSc2nc(C)cc(C)n2)ccc1O`, the Potency entry was “inactive”.
Still for that read-out and setting: for `CCOC(=O)CSc1nc(C)c(Oc2ccc(Cl)cc2Cl)c(=O)[nH]1` the value was “inactive”; for `CSc1nnnn1-c1c(C)cc(C)cc1C`, “inactive”; for `Cc1ccc(/C=N/NC(=O)C2=NNC(c3ccccc3)(c3ccccc3)C2)c(O)c1`, 10 µM (active).
For the molecule `COc1cccc(/C=N/Nc2cc(C)nc(-c3ccccc3O)n2)c1O`, the Potency entry was “inactive”.
Same read-out and setting: under `COc1ccccc1C(=O)CSc1cccc[n+]1[O-]` stands “inactive”; under `CC(C)(C)c1ccc(/C=C2\Oc3c(ccc(O)c3CN3CCN(CCO)CC3)C2=O)cc1`, 14.1 µM (active).
For `NC(=O)C1=C[C@@H](c2csc3ccccc23)C[C@@H](OCc2ccc(CO)cc2)O1`, the Potency is 22.4 µM (active).
Turning to `CC1(OC(=O)CCc2ccccc2)C(=O)C=C2C=C(c3ccc(C#N)cc3)N(CCc3ccccn3)C=C2C1=O` (stereo not drawn), the activity change, negative = inhibition was -1.14% [at 11.4 µM] (inactive).
For the molecule `C#CCNc1ccc(C(=O)OCC)cc1`, the Potency entry is “inactive”.
`O=C(COC(=O)c1ccc2c(c1)OCCO2)NCc1ccccc1`: the Potency result is “inactive”.
On the same count and under the same terms, for `Oc1ccc2ccccc2c1C=Nc1ccccc1` the value was “inactive”; for `c1ccc(CSc2nnc(-c3ccco3)n2Cc2ccccc2)cc1`, “inactive”; for `O=C(N/N=C/c1ccc([N+](=O)[O-])o1)c1cccc(S(=O)(=O)N2CCOCC2)c1`, “inactive”.
Turning to `S=c1[nH]nc(Nc2ccccc2)s1`, the Potency was 17.8 µM (active).
Still for that read-out and setting: under `CCNC(=O)CC1C(=O)N(c2ccc(OC)cc2)C(=S)N1CCc1ccncc1` (stereo not drawn) stands “inactive”.
Still for that read-out and setting: for `Cc1ccc(C(=O)NC(=S)Nc2ccccc2C)cc1` the value was “inactive”.
Turning to `O=C(Nc1ccc2c(c1)OCCO2)c1cnccn1`, the Potency result is “inactive”.
On the same count and under the same terms, under `CN1CCN(c2ncc3c(n2)CC(c2ccccc2F)CC3=O)CC1` (stereo not drawn) stands “inactive”; under `O=C(O)Cc1csc(-c2cccc(Oc3ccccc3)c2)n1`, “inactive”.
On the same count and under the same terms, for `CCN1/C(=C\c2ccc3ccccc3[n+]2CC)Sc2cc(C)ccc21` the value was 1.41 µM (active).
The same measure, in the same setting: for `C=CCN(C(=O)Nc1ccc2c(c1)nc(C)n2C)c1ccccc1` the value was “inactive”; for `CC1=NCCN1S(=O)(=O)c1cccc([N+](=O)[O-])c1`, “inactive”.
With `COc1cccc(/C=N/NC(=O)c2[nH]nc3c2CCc2ccccc2-3)c1O`, the Potency result is “inactive”.
The same measure, in the same setting: for `Cc1cccc(N2C(=O)CC(SC(N)=Nc3ccccc3)C2=O)c1` (stereo not drawn) the value was “inactive”; for `O=c1[nH]c(=S)[nH]c2[nH]c(=S)[nH]c12`, 28.2 µM (active).
In the case of `CCOCCCNCc1cc(Br)ccc1OCC`, the Potency entry is “inactive”.
Same read-out and setting: under `COc1ccc(C2C(C#N)=C(/N=C/N3CCOCC3)OC3=C2C(=O)CC(C)(C)C3)cc1OC` (stereo not drawn) stands “inactive”; under `CSc1n[nH]c(=S)n1N`, 31.6 µM (active); under `CN(CC(O)COc1ccc(S(=O)(=O)N2CCOCC2)cc1Cl)C1CCCCC1` (stereo not drawn), “inactive”.
Same read-out and setting: under `CCCCCCCC(=O)OC(CN1CCCCCC1)CN1CCCC1=O` (stereo not drawn) stands “inactive”; under `Oc1ccc(CNc2ccccc2O)cc1`, 15.8 µM (active); under `Cc1onc(C(=O)NN)c1-c1csc(COc2ccccc2)n1`, “inactive”.
On the same count and under the same terms, under `C=CCNC(=O)CSc1nc2scc(-c3ccco3)c2c(=O)n1CC=C` stands “inactive”; under `COc1ccc(C2CC(c3ccccc3)=NN2C(=O)CSc2nccc(=O)[nH]2)cc1` (stereo not drawn), “inactive”; under `O=C(COC(=O)c1c2c(nc3ccccc13)/C(=C\c1cccs1)CCC2)Nc1ccccc1Cl`, “inactive”.
On to `CNCC(O)c1ccc(O)c(O)c1` (stereo not drawn), for which the Potency was 20 µM (active) and 14.1 µM (active).
For `COc1ccc(C2C(C#N)=C(N)Oc3cc(N)ccc32)cc1OC` (stereo not drawn), the Potency was 12.6 µM (active).
Still for that read-out and setting: for `CCCCc1nc2ccccc2c(=O)n1NC(=O)c1c(O)c2cccc3c2n(c1=O)CC3` the value was “inactive”.
The same measure, in the same setting: for `CCc1nc(C)cn1S(=O)(=O)c1cc([N+](=O)[O-])ccc1Cl` the value was “inactive”.
For `CCc1cccc2c(=O)c(C(=O)NCCCOC)c[nH]c12`, the Potency entry is “inactive”.
With `Cc1cc(C)cc(C(=O)NC2C(=O)N3C(C(=O)O)=C(CSc4nnc(C)s4)CSC23)c1` (stereo not drawn), the Potency result was “inactive”.
Regarding `CC(C)N1CCC(=NNc2ccc([N+](=O)[O-])cc2S(=O)(=O)N2CCOCC2)CC1`, the Potency result was “inactive”.
Same read-out and setting: under `CCOC(=O)N1CCN(C(=O)CSc2ccc(Cl)cc2)CC1` stands “inactive”; under `C=CCc1ccc(OCC(O)CN2CCN(Cc3ccccc3)CC2)c(OC)c1` (stereo not drawn), “inactive”.
Same read-out and setting: under `Nn1c(SCc2ccccc2)nnc1C1CCCCC1` stands “inactive”; under `O=C(c1cccnc1)N(c1cc2sc(=O)oc2c2ccccc12)S(=O)(=O)c1ccccc1`, 14.1 µM (active); under `CCCn1nc(C(=O)N2CCCc3ccccc32)c2ccccc2c1=O`, “inactive”.
The same measure, in the same setting: under `O=c1cc(-c2ccc(O)c(O)c2)oc2cccc(O)c12` stands 20 µM (active); under `N/C(=N\OC(=O)Nc1ccccc1)c1ccno1`, “inactive”; under `CCOC(=O)c1c(C)oc(C)c(C(=O)OCC)c1=O`, “inactive”.
`Oc1cccc(C2c3[nH]c4ccccc4c3CCN2Cc2cnn(-c3ccccc3)c2)c1` (stereo not drawn): the Potency result is “inactive”.
The same measure, in the same setting: for `O=C(Nc1ccc(S(=O)(=O)Nc2nccs2)cc1)c1cccc(S(=O)(=O)N2CCOCC2)c1` the value was “inactive”; for `Oc1ccc(N2CCN(C(=S)NCc3ccccc3)CC2)cc1`, “inactive”.
As for `CC(=O)c1c(C)[nH]c(=S)c(C#N)c1-c1ccc(F)cc1`, the Potency result is “inactive”.
Same read-out and setting: under `CCOc1ccc(-c2nc(N)ncc2-c2ccccc2OC)c(O)c1` stands “inactive”; under `O=C1CCC(=O)N(O)CCCCCNC(=O)CCC(=O)N(O)CCCCCNC(=O)CCC(=O)N(O)CCCCCN1`, 7.94 µM (active).
The same measure, in the same setting: for `CC(=O)N1CCC(N(C(=O)Nc2ccc(Cl)cc2)C(C)C)CC1` the value was “inactive”.
Still for that read-out and setting: for `CN(C)C(=O)c1nc2ccc(Cl)cn2c1CNCc1cccc(OC(F)(F)F)c1` the value was “inactive”; for `O=C(CCC(=O)Nc1ccccc1)N/N=C/c1ccccc1F`, “inactive”.
Consider `O=C(CCCN1C(=O)/C(=C\c2ccccc2)SC1=S)Nc1ccccc1O`, for which the Potency result was “inactive”.
Still for that read-out and setting: under `CCC(C)c1ccc(O)c(/C=N/O)c1` (stereo not drawn) stands “inactive”.
Still for that read-out and setting: for `Oc1ccc(N=Nc2nccs2)c(O)c1` the value was 8.91 µM (active); for `Cc1cc(C)nc(S/C=C/C(=O)c2ccccc2)n1`, “inactive”; for `CCOC(=O)c1cn[nH]c1NC(=S)Nc1ccccc1`, “inactive”.
